# Tau ThT inhib – qHTS for Inhibitors of Tau Fibril Formation, Thioflavin T Binding; recombinant tau K18 P301L, heparin-induced fibrillization, ThT fluorescence; Potency, µM (titrated, usually from 57.4 µM), without a hit: at the highest dose activity, negative = inhibition, actives largely listed as inhibitors; actives 2.1% (n = 270,000); AID 1460, 2008; note: nearly all actives have a fitted effect of over 55% in size
# Target sequence (P10636 561-689 P618L limits assumed): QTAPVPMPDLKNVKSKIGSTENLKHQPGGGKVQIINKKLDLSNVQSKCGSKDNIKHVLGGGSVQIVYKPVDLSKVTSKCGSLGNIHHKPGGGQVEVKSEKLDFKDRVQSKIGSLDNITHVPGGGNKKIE
#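 In this qHTS, human K18 P301L tau is incubated with compound and heparin for 6 hr at 37 C, and Thioflavin T fluorescence then reports fibril load.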
# Tau fluor counter – Counterscreen qHTS for Inhibitors of Tau Fibril Formation, Fluorescence Polarization; actives 0.93% (n = 280,000); Potency, µM (top dose mostly 57.7 µM), without a hit: at the top dose activity change, negative = decrease; tau K18 P301L (four-repeat tau fragment) Alexa594 fluorescence, heparin fibrillization; note: nearly all actives have a fitted effect of over 55% in size
#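 Human K18 P301L tau (15 uM unlabeled plus 0.24 uM Alexa 594-labeled, final) in 100 mM sodium acetate pH 7 was mixed with compound and 20 uM heparin and incubated 6 hr at 37 C.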
# KDM4E inh – qHTS Assay for Inhibitors of Human Jumonji Domain Containing 2E (JMJD2E). Lysine-specific demethylase 4E (Homo sapiens), B2RXH2. JMJD2E catalytic domain, FDH-coupled NADH fluorescence (FDH is formaldehyde dehydrogenase). Potency, µM (highest dose often 57.1 µM), without a hit: top-dose activity change, negative = inhibition, actives largely listed as inhibitors. actives 1.6% (n = 230,000). AID 2147, 2009; active = well fitted inhibition curve with a large enough effect, not every such curve was filed as active; inconclusive = small, poorly fitted or top-dose-only effect, or another doubt; inactive = no such curve, though single readings can be large or run the other way;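 note: 0% = wells with enzyme and -100% = buffer wells without enzyme; nearly all actives have a fitted effect of over 50% in size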
# Target sequence (B2RXH2 1-337 limits assumed): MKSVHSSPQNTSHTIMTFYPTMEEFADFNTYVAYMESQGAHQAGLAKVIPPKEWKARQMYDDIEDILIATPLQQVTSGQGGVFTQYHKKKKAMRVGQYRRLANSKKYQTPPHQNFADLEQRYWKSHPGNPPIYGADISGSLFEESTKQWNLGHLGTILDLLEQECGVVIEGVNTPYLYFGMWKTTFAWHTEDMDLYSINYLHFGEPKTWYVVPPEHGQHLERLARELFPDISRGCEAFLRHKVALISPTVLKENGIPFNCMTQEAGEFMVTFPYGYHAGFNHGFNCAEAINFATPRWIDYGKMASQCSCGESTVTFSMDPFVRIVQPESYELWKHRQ
# TR SRC2 fluor cs – Total Fluorescence Counterscreen for Inhibitors of the Interaction of Thyroid Hormone Receptor and Steroid Receptor Coregulator 2. Potency, µM (doses to about 106 µM), for the others: top-dose fluorescence change, negative = quenching. TRb/SRC2 Texas Red total fluorescence interference. actives 0.29% (n = 280,000); active = well fitted curve in either direction with a large enough effect; inconclusive = small, poorly fitted or top-dose-only effect
#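 Flags fluorescent or light-absorbing compounds by total fluorescence, S + 2P, at 555 nm excitation and 632 nm emission. Mixture: 20 nM Texas Red SRC2 peptide, 0.6 uM human TRb LBD, 1 uM T3, 5% DMSO; compound exposure 5 h at ambient temperature.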
# Tau fibril FP – qHTS for Inhibitors of Tau Fibril Formation, Fluorescence Polarization; Microtubule-associated protein tau (Homo sapiens), P10636; K18 P301L tau heparin fibrillization, Alexa594 FP, 6 h; Potency, µM (doses to about 57.7 µM), without a hit: at the highest dose activity, negative = inhibition, hits mostly inhibitors; actives 0.39% (n = 280,000); AID 1468, 2008; note: nearly all actives have a fitted effect of over 55% in size
#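 Quantitative HTS format: compounds meet 15 uM recombinant K18 P301L tau and Alexa 594-tau tracer in 100 mM sodium acetate pH 7; 20 uM heparin triggers fibrillization at 37 C over 6 hr; FP gives the signal.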
# TRb-SRC2 inh – qHTS for Inhibitors of the Interaction of Thyroid Hormone Receptor and Steroid Receptor Coregulator 2; Potency, µM (doses to about 106 µM), for inactives: at the top dose activity change, negative = inhibition, most hits filed as inhibitors; AID 1469, 2008; TRbeta-SRC2 peptide binding, fluorescence polarization; receptor liganded with 1 µM T3; actives 0.065% (n = 280,000);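 note: plate controls were bound peptide for no effect and peptide without receptor for full effect; nearly all actives have a fitted effect of over 50% in size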
#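 Human TRb ligand-binding domain (0.6 uM) is mixed with 20 nM Texas Red SRC2 peptide and 1 uM T3; after compound addition and 5 hr at ambient temperature, polarization is measured and normalized to unbound and bound controls.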
# * marks the source's active call; other numbers are inactive results; ? = inconclusive; · = not tested or not shown; [ ] = another dose, or the depositor's remark. A selection: hits, their analogues and other compounds. The true share with any hit is near 3.5%. Unless noted, calls come from the whole dose curve; as a rule, active = well fitted curve in the direction sought with a large enough effect; inconclusive = small, poorly fitted or top-dose-only effect, or another doubt; inactive = no such curve, though single readings can be large; an effect the other way counts as inactive or inconclusive. Unless noted, % is set by controls: 0 for no effect and ±100 for the full control effect; potency is the fitted concentration of half-maximal effect.
SMILES,Tau ThT inhib,Tau fluor counter,KDM4E inh,TR SRC2 fluor cs,Tau fibril FP,TRb-SRC2 inh
Cc1cccc(N=C2NC(=O)/C(=C/C=C/c3ccco3)S2)c1C,16µM*,?,3%,-2%,?,0%
CC1(C(=O)Nc2ncc(Cc3ccc(Br)cc3)s2)Cc2ccccc2C(=O)O1 (configuration not stated),-5%,-21%,·,-3%,-17%,8%
O=[N+]([O-])c1ccc(Cl)c(/C=N/N2CCN(c3ccccc3)CC2)c1,?,?,15%,-3%,8%,3%
O=C(O)c1cc(=O)c2ccccc2o1,-9%,-8%,?,-3%,3%,2%
CCCCC1C(=O)N(c2ccccc2)N(c2ccc(O)cc2)C1=O (configuration not stated),16µM*,-25%,3%,-1%,?,5%
O=C(CC1SC(=O)N(c2ccccc2)C1=O)Nc1ccc(Cl)cc1 (configuration not stated),?,-19%,7%,1%,-4%,6%
Cc1ccc(NS(=O)(=O)c2ccc(NC(=O)CN(c3cc([N+](=O)[O-])ccc3C)S(C)(=O)=O)cc2)c(C)c1,?,?,10%,1%,?,-2%
CCc1ccc(C(c2ccccc2)c2c[nH]c3ccc(C)cc23)s1 (configuration not stated),13µM*,10µM*[quencher],·,-3%,?,-2%
C=CCOC(=O)N[C@H](/C(C(=O)OC)=C(\C)NCc1ccccc1)c1ccc(C)cc1,?,-4%,4%,-3%,8%,5%
COC(=O)c1ccc(C(NC(=O)OCc2ccccc2)/C(=C/[C@@H](C)C(=O)NCc2cc(F)cc(F)c2)c2cccnc2)cc1 (some centres not stated),3%,-6%,4%,-4%,7%,-4%
Cc1ccc(CNS(=O)(=O)c2ccc3[nH]c4c(c3c2)CCCC4)cc1,1%,?,·,-3%,?,0%
COCCNC(=S)N(CCc1c(C)[nH]c2ccc(F)cc12)Cc1cccs1,-13%,14µM*[quencher],-12%,-1%,13%,9%
CCOC(=O)c1sc(SCC(=O)Nc2ccc(N(C)C)cc2)nc1N,14µM*,?,-6%,-1%,8%,-15%
COc1cc(-c2n[nH]c(=O)o2)cc(OC)c1OC,-4%,-4%,?,-1%,2%,1%
CC[n+]1c(/C=C2/C=C(C)CC(C)C2)sc2ccccc21 (configuration not stated),?,-19%,22µM*,-1%,-12%,3%
Cc1cc(Nc2cccc(C(F)(F)F)c2)nc2ccc(NC(=O)c3cccnc3)cc12,-17%,8.9µM*[quencher],·,8%,?,18%
COc1ccc(/C(C)=N/OCC(=O)N=Nc2c(O)[nH]c3ccc(Br)cc23)cc1,?,-18%,-3%,-1%[53 µM],?,-4%[53 µM]
O=[N+]([O-])c1ccccc1/C=N\N1CCN(c2ccccc2)CC1,11µM*,?,-5%,-1%,5%,-6%
O=C1C=CC2(OCCCO2)C(Br)=C1CO,16µM*,-10%,2%,1%,?,5%
COc1cccc(C(=O)N(c2ccc(C)cc2)C2C=CS(=O)(=O)C2)c1 (configuration not stated),-3%,-4%,0%,-2%,-2%,8%
Cc1cnc(C(=O)OCC(=O)NC2CCCCCCC2)cn1,1%,-2%,1%,-2%,-7%,6%
COc1ccccc1Cc1nc2ccccc2nc1SCC(=O)Nc1ccc2c(c1)OCO2,9%,-26%,·,-1%,-7%,3%
COc1cccc(/C=N\NC(=O)Cn2nnc3ccccc32)c1O,-1%,1%,28µM*,0%[53 µM],3%,7%[53 µM]
Cc1cc(C)c(Nc2cc(S(=O)(=O)O)c(N)c3c2C(=O)c2ccccc2C3=O)c(C)c1,7.9µM*,7.1µM*[quencher],-22%,-24%,20µM*,45µM*
CCc1ccccc1NC(=O)CC1Sc2ccc(C(F)(F)F)cc2NC1=O (configuration not stated),12%,5%,·,-2%,-9%,6%
SMILES,Tau ThT inhib,Tau fluor counter,KDM4E inh,TR SRC2 fluor cs,Tau fibril FP,TRb-SRC2 inh
Cc1ccccc1C(=O)Nc1cccc(C(=O)N/N=C/c2cc(Cl)cc([N+](=O)[O-])c2O)c1,4µM*,?,-3%,-1%,7%,-3%
O=C(Nc1ccc(O)cc1)C1CC=CCC1 (configuration not stated),25µM*,28µM*[quencher],-6%,8%,?,-24%
Cc1cc([N+](=O)[O-])nn1CC(=O)N/N=C/c1ccccc1O,-5%,0%,7.9µM*,-2%,5%,1%
CC(=O)Nc1ccc(N=Nc2ccc(O)cc2)cc1,7.9µM*,-25%,1%,-6%,4%,12%
O=C1c2ccccc2C(=O)c2c(O)c(O)cc(O)c21,5µM*,14µM*[quencher],22µM*,-21%,?,-16%
CC1=NN(c2ccc([N+](=O)[O-])cc2)C(=O)C1[N+](=O)[O-] (configuration not stated),13µM*,?,-5%,-4%,-1%,7%
O=C(Cc1ccc(Cl)cc1)Nc1ccc(N2CCCC2)cc1,?,-15%,-18%,-4%,5%,2%
CC1CCN(S(=O)(=O)c2cc3c4c(c2)CC(=O)N4CCC3)CC1,1%,-10%,·,-2%,?,0%
CC1CCCC2(C1)NC(=S)c1c(sc3c1CCCC3)N2 (configuration not stated),18µM*,?,-7%,-6%,?,-1%
O=C(C[n+]1ccccc1)N/N=C/c1ccc(F)cc1,-2%,3%,3%,-1%,4%,7%
COc1ccc(Cl)cc1Nc1ccc2cc(S(=O)(=O)N3CCCCC3)ccc2n1,-9%,10µM*[quencher],·,2%,0%,-1%
Brc1ccc(N/N=C(/N=Nc2nn[nH]n2)c2ccccc2)cc1,4.5µM*,8.9µM*[quencher],25µM*,-8%,?,12%
Cc1cc(C)nc(-n2nc(C)c3c2N(C)C(=O)CC3c2ccc(Cl)cc2)n1 (configuration not stated),7%,1%,·,?,-4%,-4%
COc1ccc(N2C(C(C)=O)=NN(c3ccccc3)C2c2cccs2)cc1 (configuration not stated),?,?,?,-2%,1%,-10%
CCC(C)n1c(SCC(=O)Nc2cc(C(C)(C)C)nn2-c2ccccc2)nc2ccccc2c1=O (configuration not stated),?,-20%,-6%,-2%,-4%,0%
O=[N+]([O-])c1cccnc1N1CCC(c2cc(-c3ccc(Cl)cc3)n[nH]2)CC1,7.9µM*,?,-7%,2%,-8%,-15%
CC(C)C(=O)N1CCN(c2ccc([N+](=O)[O-])c(NC(C)c3ccccc3)c2)CC1 (configuration not stated),16µM*,-24%,-1%,0%,2%,9%
